Experimental data from the supplement of paper PMC3334620.
In all, about 33,000 sequences were measured (“E-score (-0.5 to 0.5)”: median about -0.054, highest 2% from about 0.35 on). The full list was thinned out, with the highest values kept by preference.

biological target: T1, Stb5 (UniProt P38699); experiment: PBM E-score (8-mer binding enrichment) (E-score (-0.5 to 0.5)); higher = stronger / more preferred TF binding; conditions: protein concentration: 200 nM; construct: GST-full length
T1 sequence: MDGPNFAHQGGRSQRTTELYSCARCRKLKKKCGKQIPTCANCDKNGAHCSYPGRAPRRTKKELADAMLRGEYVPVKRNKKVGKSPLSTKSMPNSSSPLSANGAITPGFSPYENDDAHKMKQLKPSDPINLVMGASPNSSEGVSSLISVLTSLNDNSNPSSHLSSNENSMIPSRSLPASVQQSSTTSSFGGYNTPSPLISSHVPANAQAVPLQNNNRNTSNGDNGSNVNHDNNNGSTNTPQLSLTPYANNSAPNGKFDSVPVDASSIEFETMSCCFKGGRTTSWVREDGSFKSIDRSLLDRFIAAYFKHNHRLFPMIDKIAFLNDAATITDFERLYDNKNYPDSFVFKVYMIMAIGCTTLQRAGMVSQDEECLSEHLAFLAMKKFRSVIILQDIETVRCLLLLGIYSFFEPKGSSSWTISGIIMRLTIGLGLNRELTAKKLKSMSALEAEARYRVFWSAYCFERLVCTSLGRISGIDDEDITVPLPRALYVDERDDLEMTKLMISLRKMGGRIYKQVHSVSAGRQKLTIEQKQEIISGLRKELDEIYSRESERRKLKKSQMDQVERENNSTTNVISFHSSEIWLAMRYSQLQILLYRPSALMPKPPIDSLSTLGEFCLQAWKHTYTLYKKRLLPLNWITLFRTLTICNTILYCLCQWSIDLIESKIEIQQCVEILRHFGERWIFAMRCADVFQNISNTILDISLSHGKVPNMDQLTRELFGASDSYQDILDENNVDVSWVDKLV
Procedure: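 Universal 'all 10-mer' protein binding microarrays (Agilent AMADID 015681) probed with GST-tagged S. cerevisiae TFs (full-length or DBD) made by in vitro transcription/translation (PURExpress), about 100-200 nM. Bound TF was detected with fluorescent anti-GST. Each ungapped 8-mer (which stands for itself and its reverse complement) is scored by the PBM enrichment score (E-score), a modified Wilcoxon-Mann-Whitney statistic from -0.5 to +0.5, computed with the Universal PBM Analysis Suite. Scale: above 0.35 generally sequence-specific binding.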

Sequence	PBM E-score
ACAGCACC	0.202
AACATGGT	-0.217
AACTCCCG	0.248
ATTGCCGC	0.351
AAGCTCCT	-0.165
CTCAAATC	-0.136
CGACGGTC	0.315
CGCCACAC	0.0326
AATCCCAA	0.0066
CCATTGCG	0.116
ACACACCG	0.372
CGCGGACC	0.319
CGGGGAAA	0.385
CCGCCGCC	0.361
AGGTTGTC	-0.204
CCCATTAG	-0.361
GAATCTCA	-0.131
ACCGCCCT	0.268
AAAATCCG	0.345
AACGACGT	-0.0504
ACCGCTAC	0.395
ACCGGGCA	0.276
CAGCGGCA	0.198
ACCTTACA	-0.0752
AACGGGGG	0.296

Sequence	PBM E-score
ATCCGACC	0.262
CCTAGGTC	-0.15
AATCGGTA	0.262
CCACCGAG	0.0738
GCCCCGAC	0.371
CAGCTGGG	-0.0897
GTCGGAAC	0.315
CCCGGGTA	0.101
ACCGACAA	0.369
AGACGGTC	0.142
TACCGCGA	0.324
ATCGTATC	-0.175
GGGCGGAC	0.408
CGGATATC	0.193
TCACGCGA	-0.0286
GGGGAGTA	0.0545
AGATCCAC	-0.00803
CATATCAC	0.0389
ACGCCGAT	0.35
ACGACGCG	-0.0646
CACGCCGC	0.293
ACAGCACT	-0.196
CACGCCCG	0.0876
ACGGGCAC	0.105
CGGGCTCA	0.358

Sequence	PBM E-score
AGGACCTA	0.141
GAGAAAGC	0.0247
CTGCCGTC	0.121
ATGGCGAG	-0.242
CGGGCCTA	0.437
CTGGTGTC	-0.178
CACCGAAG	0.253
CTTGGCAC	-0.106
CCCTCAAC	-0.125
GGACTCAC	0.0404
ACTTACCG	0.195
AATTCCTA	-0.258
TCCGTGCA	0.23
CCACTAGG	-0.166
ACCTGATA	0.0218
CTAGCACC	0.336
AATGCCAT	-0.0216
ACACCGAA	0.386
CGCACCGC	0.352
ATCTGCCA	-0.118
CGCTGGGC	0.106
CGCGGTAA	0.343
CGTCTTAA	-0.0278
AGTCGGAG	0.302
CGGTCCCA	0.358

Sequence	PBM E-score
AAGCGGAG	0.252
CCCTTGGC	-0.224
AAGTGCGA	0.187
AGGCCTCA	-0.264
AGGTGTTG	-0.0336
TACCCCGA	0.407
CGGTAGTA	0.385
ACAAAGAG	-0.148
CACCGTTA	0.367
GTCCTCAA	-0.137
GGCACCCA	-0.036
ACCCCCGC	0.398
GGCCGTTA	0.213
CGCCGTTA	0.356
AAGGCCGT	0.421
AATACCGA	0.415
CAGCACCG	0.313
CACCGGAC	0.413
CCGTGAGC	0.196
AAGGCCCA	-0.17
CACCGGTC	0.337
GGTCTTAA	0.355
AGACCGCG	0.297
AAACTCAC	-0.172
AAGTGCCA	-0.182

Sequence	PBM E-score
GACCAATA	0.0169
AGTCCGCG	0.339
GCACTCAA	-0.0587
CAATTAAA	-0.00358
CGCATTGC	-0.0359
CCCCGGTA	0.298
ATAACACC	0.461
CACCGCAC	0.357
ACCGACGA	0.354
GAGCGGTA	0.316
TCGCCTCA	-0.162
ATCCGTTA	0.197
AGCTGTTC	-0.207
CGGCATCC	0.224
CGGCGCTA	0.447
TCCGACGA	0.252
AATGTGCC	0.145
AACGCCTC	-0.064
ATCACCTC	0.0381
CAGTCCGC	0.252
CCGGTGTA	0.366
CGAGTGTC	-0.0644
CGGACCAA	0.376
CCCGCTGC	0.209
ATAACTCG	0.0637

Sequence	PBM E-score
ACGGGCCA	0.169
AAACTCCC	0.104
GACCGCAA	0.248
TCACCCGA	0.089
AGTCCGCC	0.42
GCCCGCTA	0.233
ATGTGGTC	-0.168
AATCGCCG	0.407
CCTTGACA	-0.071
CCATAACG	-0.0562
CGTCCCGC	0.2
AACCGACA	0.181
ATCGGACG	0.305
AAAGGCCC	0.274
ACGGCAAA	0.235
AAAACCCC	0.355
GCCAAGGA	-0.0748
AGGGCCGG	0.271
CTGGTGCC	0.0505
AAGAGTGC	-0.0116
CGGGGTAA	0.424
AAATCCCA	-0.156
GGACGGGA	0.1
AAGTGCCC	0.0216
GGACTTAC	0.358

Sequence	PBM E-score
ATACTCCA	-0.199
CGGCGTCA	0.384
AGGGCTCA	-0.23
ATTGAGCC	0.0599
ACCGCCTG	0.25
CGGAGTCA	0.391
ATACTCCC	0.339
CCTCCAAC	-0.199
AGCACCCG	0.153
ATAGCCAC	-0.171
CTAAGACC	0.22
GTTATCTA	-0.00767
AAATCGCG	-0.0128
GAGAGGCC	-0.0937
ATAACTCC	0.429
CGGCTATA	0.367
ACCACTGA	-0.202
CAACATTA	-0.0568
CCCCGCCG	0.381
TAACCCGA	0.225
ATACTATG	-0.0158
ACACCGAC	0.466
ATCTTGGG	-0.145
CGACCAGC	0.128
